Data from PMC7862700, “An all-to-all approach to the identification of sequence-specific readers for epigenetic DNA modifications on cytosine”.

Key:
Assay in all cases: DAPPL (digital affinity profiling via proximity ligation, sequencing); 10 mM Tris-HCl pH 7.5, 50 mM NaCl, 1 mM DTT, 4% glycerol, room temperature, 30 min; GST-TFs on glutathione beads, 16-mer random dsDNA library, 0.1% formaldehyde crosslink after washing; high values mean tight binding
Details in all cases: protein: recombinant; tags: N-terminal GST; dsDNA, one strand shown
FLI1 = target: T1, FLI1 (Homo sapiens, UniProt Q01543 1-452)
T1 sequence: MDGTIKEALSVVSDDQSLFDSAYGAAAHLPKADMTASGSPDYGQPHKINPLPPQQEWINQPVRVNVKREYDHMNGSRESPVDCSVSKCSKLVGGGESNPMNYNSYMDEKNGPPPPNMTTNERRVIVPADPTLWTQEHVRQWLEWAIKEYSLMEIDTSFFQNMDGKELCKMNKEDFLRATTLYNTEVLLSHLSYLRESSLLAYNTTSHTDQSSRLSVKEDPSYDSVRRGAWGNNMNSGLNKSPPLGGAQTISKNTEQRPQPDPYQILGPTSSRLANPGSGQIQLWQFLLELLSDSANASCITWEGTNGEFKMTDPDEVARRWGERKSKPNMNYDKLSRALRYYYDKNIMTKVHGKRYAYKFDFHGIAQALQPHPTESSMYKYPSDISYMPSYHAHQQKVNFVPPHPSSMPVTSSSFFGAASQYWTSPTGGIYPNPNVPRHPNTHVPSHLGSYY
Method in brief: (§1)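 Yeast served to express human transcription factors as GST fusions, which were then captured on glutathione beads and labelled with DNA barcodes. Pooled with a tag-only sample, they were incubated with 200 nmole of a 16-mer random double-stranded DNA library for 30 min at room temperature in Tris/NaCl/DTT/glycerol buffer, washed, crosslinked with 0.1% formaldehyde, ligated by proximity, amplified by PCR and sequenced. Dividing each hexamer's read frequency for a factor by its frequency for the tag-only sample gives the binding signal.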

GABPA = target: T2, GABPA (Homo sapiens, UniProt Q06546 1-454)
T2 sequence: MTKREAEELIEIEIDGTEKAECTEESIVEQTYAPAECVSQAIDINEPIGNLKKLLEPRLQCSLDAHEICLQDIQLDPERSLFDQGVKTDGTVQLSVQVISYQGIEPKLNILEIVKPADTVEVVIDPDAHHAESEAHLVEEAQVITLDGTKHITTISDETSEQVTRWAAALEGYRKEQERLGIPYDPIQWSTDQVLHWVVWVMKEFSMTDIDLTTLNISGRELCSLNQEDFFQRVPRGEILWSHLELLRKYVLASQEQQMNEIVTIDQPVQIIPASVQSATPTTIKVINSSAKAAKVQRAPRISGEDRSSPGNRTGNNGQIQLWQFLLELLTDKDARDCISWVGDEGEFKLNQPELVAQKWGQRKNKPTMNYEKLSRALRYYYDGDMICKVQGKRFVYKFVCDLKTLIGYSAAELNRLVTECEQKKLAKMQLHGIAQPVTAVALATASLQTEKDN
Method in brief: as §1

EHF = target: T3, EHF (Homo sapiens, UniProt Q9NZC4 1-300)
T3 sequence: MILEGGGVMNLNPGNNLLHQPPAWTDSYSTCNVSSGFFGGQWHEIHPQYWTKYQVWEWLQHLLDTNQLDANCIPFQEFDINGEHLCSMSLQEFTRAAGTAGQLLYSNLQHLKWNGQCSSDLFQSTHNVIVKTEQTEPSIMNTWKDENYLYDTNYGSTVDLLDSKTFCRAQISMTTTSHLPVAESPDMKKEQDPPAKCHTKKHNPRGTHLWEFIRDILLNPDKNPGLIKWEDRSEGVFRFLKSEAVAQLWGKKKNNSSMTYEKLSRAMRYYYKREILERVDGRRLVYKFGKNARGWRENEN
Method in brief: as §1

ELK3 = target: T4, ELK3 (Homo sapiens, UniProt P41970 1-407)
T4 sequence: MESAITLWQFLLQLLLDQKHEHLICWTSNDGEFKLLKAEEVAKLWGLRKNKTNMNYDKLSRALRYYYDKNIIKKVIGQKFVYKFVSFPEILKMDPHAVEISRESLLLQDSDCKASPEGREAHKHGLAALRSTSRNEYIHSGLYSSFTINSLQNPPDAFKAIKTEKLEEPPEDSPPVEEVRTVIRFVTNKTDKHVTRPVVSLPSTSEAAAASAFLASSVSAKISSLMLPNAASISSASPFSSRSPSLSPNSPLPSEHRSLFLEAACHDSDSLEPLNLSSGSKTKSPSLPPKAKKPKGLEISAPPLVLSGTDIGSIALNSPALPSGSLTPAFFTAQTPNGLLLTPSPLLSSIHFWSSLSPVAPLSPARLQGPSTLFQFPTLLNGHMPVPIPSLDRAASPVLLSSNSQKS
Method in brief: as §1

SPIC = target: T5, SPIC (Homo sapiens, UniProt Q8N5J4 1-248)
T5 sequence: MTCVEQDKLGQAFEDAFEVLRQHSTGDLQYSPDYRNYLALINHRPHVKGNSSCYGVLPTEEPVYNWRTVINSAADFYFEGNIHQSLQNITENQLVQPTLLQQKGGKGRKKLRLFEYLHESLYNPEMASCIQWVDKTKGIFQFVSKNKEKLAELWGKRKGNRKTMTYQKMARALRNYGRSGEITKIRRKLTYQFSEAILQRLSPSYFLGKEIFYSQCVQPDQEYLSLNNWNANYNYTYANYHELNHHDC
Method in brief: as §1

ELK4 = target: T6, ELK4 (Homo sapiens, UniProt P28324-2 1-405)
T6 sequence: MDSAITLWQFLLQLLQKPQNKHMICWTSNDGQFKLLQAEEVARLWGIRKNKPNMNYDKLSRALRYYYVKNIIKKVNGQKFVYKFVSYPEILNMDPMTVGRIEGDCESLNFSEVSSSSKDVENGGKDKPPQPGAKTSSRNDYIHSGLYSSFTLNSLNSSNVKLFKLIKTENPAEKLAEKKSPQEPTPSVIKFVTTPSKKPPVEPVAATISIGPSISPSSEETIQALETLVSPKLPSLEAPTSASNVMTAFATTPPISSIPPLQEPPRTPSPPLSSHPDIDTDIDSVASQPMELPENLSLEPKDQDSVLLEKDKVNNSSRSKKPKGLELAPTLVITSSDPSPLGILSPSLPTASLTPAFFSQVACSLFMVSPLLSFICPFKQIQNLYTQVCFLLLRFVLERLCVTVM
Method in brief: as §1

ELF3 = target: T7, ELF3 (Homo sapiens, UniProt P78545 1-371)
T7 sequence: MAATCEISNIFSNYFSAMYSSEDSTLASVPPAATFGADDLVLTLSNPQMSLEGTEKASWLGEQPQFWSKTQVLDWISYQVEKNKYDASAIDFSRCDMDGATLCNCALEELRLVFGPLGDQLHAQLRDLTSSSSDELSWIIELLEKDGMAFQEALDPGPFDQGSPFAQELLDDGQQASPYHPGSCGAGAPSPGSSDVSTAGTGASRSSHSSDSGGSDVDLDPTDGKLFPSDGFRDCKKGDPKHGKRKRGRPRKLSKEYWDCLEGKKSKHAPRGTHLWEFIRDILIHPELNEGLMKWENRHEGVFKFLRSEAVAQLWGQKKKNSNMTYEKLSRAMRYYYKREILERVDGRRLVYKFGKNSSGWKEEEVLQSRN
Method in brief: as §1

ETV1 = ETV1 (Homo sapiens, UniProt P50549 1-477)
Sequence of ETV1 (P50549 whole entry): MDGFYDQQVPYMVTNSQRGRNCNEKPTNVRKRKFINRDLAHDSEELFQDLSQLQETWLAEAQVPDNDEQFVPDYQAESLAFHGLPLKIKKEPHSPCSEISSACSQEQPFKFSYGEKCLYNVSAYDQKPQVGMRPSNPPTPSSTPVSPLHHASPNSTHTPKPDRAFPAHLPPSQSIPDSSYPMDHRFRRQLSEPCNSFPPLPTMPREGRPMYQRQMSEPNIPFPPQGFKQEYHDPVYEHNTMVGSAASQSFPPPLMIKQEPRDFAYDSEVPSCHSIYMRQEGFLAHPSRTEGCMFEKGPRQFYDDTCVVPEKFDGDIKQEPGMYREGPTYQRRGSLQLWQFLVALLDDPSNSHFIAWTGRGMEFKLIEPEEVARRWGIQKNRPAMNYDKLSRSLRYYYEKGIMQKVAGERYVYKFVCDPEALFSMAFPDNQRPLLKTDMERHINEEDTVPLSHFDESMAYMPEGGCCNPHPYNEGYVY
Method in brief: as §1

ERF = target: T8, ERF (Homo sapiens, UniProt P50548 1-548)
T8 sequence: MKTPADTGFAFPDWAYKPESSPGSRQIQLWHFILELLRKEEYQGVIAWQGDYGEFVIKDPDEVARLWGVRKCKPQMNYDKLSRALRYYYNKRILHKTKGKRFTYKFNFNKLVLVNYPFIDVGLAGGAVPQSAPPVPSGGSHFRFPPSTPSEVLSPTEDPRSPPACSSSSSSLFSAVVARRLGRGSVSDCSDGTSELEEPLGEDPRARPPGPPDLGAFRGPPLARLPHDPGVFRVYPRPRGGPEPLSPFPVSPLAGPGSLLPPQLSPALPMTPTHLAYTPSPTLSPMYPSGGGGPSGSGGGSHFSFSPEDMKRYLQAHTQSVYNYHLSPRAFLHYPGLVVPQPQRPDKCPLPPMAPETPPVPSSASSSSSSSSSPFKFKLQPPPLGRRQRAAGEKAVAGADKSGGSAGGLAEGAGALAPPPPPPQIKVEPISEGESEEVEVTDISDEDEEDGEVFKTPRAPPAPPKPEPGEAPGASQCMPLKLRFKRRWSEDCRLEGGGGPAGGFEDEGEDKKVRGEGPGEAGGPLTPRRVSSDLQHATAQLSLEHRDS
Method in brief: as §1

ETV3L = target: T9, ETV3L (Homo sapiens, UniProt Q6ZN32 1-361)
T9 sequence: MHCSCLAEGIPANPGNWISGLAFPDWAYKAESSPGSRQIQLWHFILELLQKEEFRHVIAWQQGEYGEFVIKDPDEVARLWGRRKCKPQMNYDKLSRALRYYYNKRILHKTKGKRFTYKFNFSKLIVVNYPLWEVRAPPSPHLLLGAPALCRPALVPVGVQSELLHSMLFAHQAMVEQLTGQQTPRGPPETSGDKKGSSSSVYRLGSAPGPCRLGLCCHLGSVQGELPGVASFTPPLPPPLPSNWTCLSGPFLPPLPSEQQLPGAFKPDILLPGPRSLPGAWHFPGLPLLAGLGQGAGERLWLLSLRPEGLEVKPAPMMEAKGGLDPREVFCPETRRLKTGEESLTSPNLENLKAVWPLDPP
Method in brief: as §1

ETV7 = target: T10, ETV7 (Homo sapiens, UniProt Q9Y603 1-341)
T10 sequence: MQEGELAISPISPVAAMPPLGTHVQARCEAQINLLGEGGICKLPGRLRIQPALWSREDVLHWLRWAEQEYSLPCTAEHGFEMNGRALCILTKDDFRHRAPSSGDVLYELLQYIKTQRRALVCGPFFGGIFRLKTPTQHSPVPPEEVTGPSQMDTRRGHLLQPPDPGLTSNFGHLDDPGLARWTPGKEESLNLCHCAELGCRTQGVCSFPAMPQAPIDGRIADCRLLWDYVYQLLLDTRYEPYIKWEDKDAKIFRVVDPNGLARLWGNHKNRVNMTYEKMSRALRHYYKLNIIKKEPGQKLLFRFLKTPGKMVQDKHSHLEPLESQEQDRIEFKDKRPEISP
Method in brief: as §1

ETV3 = target: T11, ETV3 (Homo sapiens, UniProt P41162-2 1-143)
T11 sequence: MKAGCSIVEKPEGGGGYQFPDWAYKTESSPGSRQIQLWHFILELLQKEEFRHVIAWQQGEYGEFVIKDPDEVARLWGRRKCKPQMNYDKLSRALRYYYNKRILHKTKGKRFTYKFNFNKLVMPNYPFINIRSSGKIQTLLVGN
Method in brief: as §1

ETV6 = ETV6 (Homo sapiens, UniProt P41212 1-452)
Sequence of ETV6 (P41212 whole entry): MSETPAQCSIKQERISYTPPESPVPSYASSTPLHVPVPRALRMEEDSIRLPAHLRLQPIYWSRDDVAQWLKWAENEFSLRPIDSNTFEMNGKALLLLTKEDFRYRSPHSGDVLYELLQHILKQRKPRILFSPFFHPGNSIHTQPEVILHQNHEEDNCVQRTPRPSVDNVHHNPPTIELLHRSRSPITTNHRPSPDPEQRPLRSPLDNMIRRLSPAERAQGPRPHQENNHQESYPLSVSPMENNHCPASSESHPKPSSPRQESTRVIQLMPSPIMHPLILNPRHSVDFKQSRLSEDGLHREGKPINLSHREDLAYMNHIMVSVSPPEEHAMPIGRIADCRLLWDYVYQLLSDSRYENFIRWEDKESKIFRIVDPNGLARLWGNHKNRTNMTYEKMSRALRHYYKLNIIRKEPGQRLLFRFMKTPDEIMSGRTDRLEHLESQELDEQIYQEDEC
Method in brief: as §1

GTTTGT
binding signal (FLI1): 1.15 fold enrichment (6-mer frequency, TF over GST control)
binding signal (GABPA): 1.03 fold enrichment (6-mer frequency, TF over GST control)
binding signal (EHF): 1.03 fold enrichment (6-mer frequency, TF over GST control)
binding signal (ELK3): 1.06 fold enrichment (6-mer frequency, TF over GST control)
binding signal (SPIC): 1.01 fold enrichment (6-mer frequency, TF over GST control)
binding signal (ELK4): 1.19 fold enrichment (6-mer frequency, TF over GST control)
binding signal (ELF3): 1.07 fold enrichment (6-mer frequency, TF over GST control)
binding signal (ETV1): 1.04 fold enrichment (6-mer frequency, TF over GST control)
binding signal (ERF): 1.06 fold enrichment (6-mer frequency, TF over GST control)
binding signal (ETV3L): 1.06 fold enrichment (6-mer frequency, TF over GST control)
binding signal (ETV7): 1.11 fold enrichment (6-mer frequency, TF over GST control)
binding signal (ETV3): 1.06 fold enrichment (6-mer frequency, TF over GST control)
binding signal (ETV6): 1.11 fold enrichment (6-mer frequency, TF over GST control)
